Most compounds without a hit are left out; they make up all but 4.8% or so of the library.
AI-2 QS modul = modulators of Vibrio harveyi AI-2 quorum sensing system. Vibrio harveyi JMH597 AI-2 luminescence/OD600 ratio, 9 h; active compounds read low; strain lacks LuxN and CqsS sensors; 0 = neutral-control median. activity change, % at 7.5 µM. 0.4% of 300,000 active. AID 2094; in the data active = activity change below about -75%, passing the limit was not always enough; inconclusive = no clear call, values can overlap the other calls;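 also: luminescence divided by OD600 gain over 9 h not by final OD600 alone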
Mot1-301 SUMO = inhibitors of SUMOylation pathway: yeast Mot1-301 growth rescue | 1% of 320,000 active | growth rescue, % at 18.8 µM | S. cerevisiae Mot1-301 growth rescue, ATP luminescence, 38.5C; percent above DMSO median, 100 means doubled;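 active = every valid replicate shows activation above 250% relative to neutral control wells; inactive = the rest, any valid replicate at or below 250%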;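 also: OY570 slx delta 5 strain wells were the positive control but not used for scaling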
HIF act = HIF pathway transcriptional activation; U2OS HRE-luciferase reporter, luminescence; normalized: DMSO 0%, desferrioxamine 100%; activation, % at 7.5 µM (by protocol); 0.32% of 300,000 active;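 active = mean activation of at least 10% of the iron chelator positive control signal, with at least half of replicates also reaching 10%; inconclusive = mean and replicate majority disagree about reaching 10%; inactive = mean and most replicates under 10%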
ALR inh = blocks human ALR sulfhydryl oxidase activity. purified ALR, DTT oxidation, H2O2 HRP-luminol luminescence. P55789. 3.8% of 290,000 active. inhibition, % (test concentration not listed). AID 485317;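 active = mean replicate inhibition above about 79%, with every replicate also reaching it, limit read from the data; inconclusive = only one of the two criteria met; inactive = mean below limit and not every replicate reaching it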
Target sequence (P55789 whole entry, looked up): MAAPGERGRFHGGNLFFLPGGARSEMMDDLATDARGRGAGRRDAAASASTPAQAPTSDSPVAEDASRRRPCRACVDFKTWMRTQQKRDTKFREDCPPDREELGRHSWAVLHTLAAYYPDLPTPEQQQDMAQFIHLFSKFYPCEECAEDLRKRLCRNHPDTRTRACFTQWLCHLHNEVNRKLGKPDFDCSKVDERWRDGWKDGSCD
JMH597 growth rt = retest: inhibitors of Vibrio harveyi JMH597 growth. shares compounds with AI-2 QS modul. growth inhibition, % at 7.5 µM. 1% of 750 active. OD600 absorbance, 9 h; lacks LuxN and CqsS sensors. AID 2726;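 active = every replicate shows growth inhibition above 50%; inconclusive = at least half, but not all, replicates pass that cutoff; inactive = fewer than half of replicates pass it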
BB721 lum counter = retest counter-screen: luminescence loss in constitutive-on quorum sensing strain BB721 | shares compounds with AI-2 QS modul | Vibrio harveyi BB721 luminescence, 9 h | inhibition, % at 7.5 µM | 95% of 750 active | AID 2727;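 active = inhibition above about 80% in every replicate, not just on average, limit read from the data; inconclusive = at least half of replicates past the limit, but not all; inactive = fewer than half of replicates past the limit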
BB721 growth rt = retest: blocks Vibrio harveyi BB721 growth; OD600 absorbance, 9 h; growth inhibition, % at 7.5 µM; shares compounds with AI-2 QS modul; AID 2728; 3% of 750 active;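 active = every replicate shows growth inhibition above 50%; inconclusive = at least half but not all replicates above 50% inhibition; inactive = under half of replicates above 50% inhibition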
AI-2 QS JMH597 = Vibrio harveyi AI-2 signaling luminescence modulation – JMH597 strain, confirmation; shares compounds with AI-2 QS modul; Vibrio harveyi JMH597 AI-2 quorum sensing luminescence, 9 h; luxN and CqsS knockout, AI-2 only; inhibition, % at 7.5 µM; 97% of 750 active; AID 2736;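 active = every replicate shows more than 75% inhibition of signal versus neutral control wells; inconclusive = half to three quarters of replicates exceed 75% inhibition; inactive = fewer than half of replicates exceed 75% inhibition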
* = called active by the depositor.

`CCC1(c2ccccc2)NC(=O)N(CC(=O)Nc2ccc(OC)nc2)C1=O` (configuration not stated) gave AI-2 QS modul -87.6*, Mot1-301 SUMO -10.7, HIF act 0.0, ALR inh -11.7, JMH597 growth rt 2.0, BB721 lum counter 89.8*, BB721 growth rt -0.4 and AI-2 QS JMH597 94.3*.
For Cc1ccc(CNC(=O)Nc2cccc(C)c2)cc1 the results were AI-2 QS modul -89.8*, Mot1-301 SUMO 8.3, HIF act 1.8, ALR inh 4.7, JMH597 growth rt 12.4, BB721 lum counter 99.0*, BB721 growth rt 24.8 and AI-2 QS JMH597 99.0*.
Screening O=C(O)c1cccnc1Sc1ccccc1Cl returned AI-2 QS modul -1.9 and HIF act -0.2.
CC1CC1C(=O)OCC(=O)N(C)c1c(N)n(Cc2ccccc2)c(=O)[nH]c1=O (configuration not stated) was read as AI-2 QS modul 24.6, Mot1-301 SUMO -3.9, HIF act -0.3 and ALR inh -14.4.
CC(C)N(C(=O)[C@H]1CC(CC(=O)NCc2cccc(C(F)(F)F)c2)C(=O)N2CCc3c([nH]c4ccccc34)[C@]12C)C(C)C (some centres not stated) was read as Mot1-301 SUMO 53.0.
O=C1CSC(c2ccccn2)N1c1ccc2ccccc2c1 (configuration not stated) was read as AI-2 QS modul 13.7, Mot1-301 SUMO -8.7, HIF act 0.2 and ALR inh 67.9.
CCOC(=O)c1cccc(NC(=S)NCc2ccc(C)cc2)c1 was read as AI-2 QS modul -85.1*, Mot1-301 SUMO 467.1, JMH597 growth rt -10.3, BB721 lum counter 88.6*, BB721 growth rt 1.4 and AI-2 QS JMH597 90.8*.
CCCCN=C1NC(=O)C(CC(=O)NCCc2ccc(OC)cc2)S1 (configuration not stated) was read as AI-2 QS modul 9.5, Mot1-301 SUMO 29.3, HIF act -0.1 and ALR inh -6.3.
O=C(c1ccc(COc2ccc(Cl)cc2)o1)N1CCN(Cc2ccc3c(c2)OCO3)CC1 was read as AI-2 QS modul -97.2*, Mot1-301 SUMO 402.3*, HIF act 0.0, ALR inh -2.6, JMH597 growth rt 133.5*, BB721 lum counter 99.9*, BB721 growth rt 111.1* and AI-2 QS JMH597 99.9*.
For O=C(NC1CC(=O)N(c2ccc3c(c2)OCCO3)C1)N1CCCCC1 (configuration not stated) the results were AI-2 QS modul 30.6, Mot1-301 SUMO 1.9, HIF act -0.4 and ALR inh 4.8.
O=C1CSC(c2cccc([N+](=O)[O-])c2)N1c1ccc(O)cc1 (configuration not stated) was read as AI-2 QS modul 14.2, Mot1-301 SUMO 1.7, HIF act -0.5 and ALR inh -1.3.
`CCOC(=O)CNC1CC(=O)N(c2ccc(Br)cc2)C1=O` (configuration not stated) gave AI-2 QS modul 2.0, Mot1-301 SUMO 23.4, HIF act -0.2 and ALR inh 5.1.
Screening COc1ccc(CNC(=O)Nc2cc(C)cc(C)c2)cc1 returned AI-2 QS modul inconclusive, Mot1-301 SUMO -3.4, HIF act 0.9, JMH597 growth rt 6.8, BB721 lum counter 95.9*, BB721 growth rt -6.0 and AI-2 QS JMH597 96.6*.
Screening CC(C)c1c(C(=O)N/N=C2\CCc3ccccc32)nnn1-c1nonc1N returned AI-2 QS modul 15.3, Mot1-301 SUMO 3.1, HIF act -0.4 and ALR inh 4.1.
Screening O=C(/C=C/c1cccc(Cl)c1)NCc1cccs1 returned AI-2 QS modul -82.6*, Mot1-301 SUMO 23.6, HIF act 2.1, ALR inh 1.5, JMH597 growth rt 16.1, BB721 lum counter 90.2*, BB721 growth rt 15.0 and AI-2 QS JMH597 91.3*.
Screening CCN(Cc1nc2ccccc2c(=O)[nH]1)C(=O)c1cccc(S(=O)(=O)N2CCc3ccccc32)c1 returned Mot1-301 SUMO -5.7 and ALR inh -6.2.

Bioassay records from PubChem BioAssay.
